# From PubChem BioAssay
# Lassa entry = qHTS for Inhibitors of binding or entry into cells for Lassa Virus; AID 720533, 2013; Lassa virus pseudotyped entry inhibition, cell-based qHTS; hit rate 4.1% among 18,000; Potency, µM (highest dose often 49.2 µM), most hits filed as inhibitors
# Marburg entry = qHTS for Inhibitors of binding or entry into cells for Marburg Virus. AID 720532, 2013. hit rate 6.5% among 18,000. Potency, µM (doses to about 49.2 µM), actives largely listed as inhibitors. Marburg virus pseudotype entry/binding inhibition, cell-based
# A number is an active result; i = inactive; ? = inconclusive; nt = no result given; [ ] = remark or other dose. This is a sample that favours compounds with a hit; in the whole collection about 8% have one here. Calls follow the shape of the full dose curve; tested in HEK293 cells.
SMILES,Lassa entry,Marburg entry
COc1ccc(C2/C=C\C(c3ccc(OC)cc3)N(Cc3ccc(F)cc3)C(=O)C(=O)N2Cc2ccc(F)cc2)cc1 (configuration not stated),i,10µM
NC[C@H](O)c1ccc(O)c(O)c1,i,28µM
CCN(CC)CCNC(=O)COc1ccc(OC)cc1,i,i
Cc1cc(-c2ccnc(-n3ncc(C(=O)NCC4COCCO4)c3C)n2)c(C)s1 (configuration not stated),i,?
CC(CCN1CCCc2nc(C)c(C)cc21)=NO[C@@H](C)c1cc(-c2c(C)cc(C)cc2C)no1,i[8.59 µM],i[8.59 µM]
CN(C)Cc1c[nH]c2ccccc12,i,i
C[N+](C)(C)CCCCCC[N+](C)(C)C,i,i
CCN1C(=O)[C@@H]2[C@H]3[C@H](O)[C@H](O)CC(=NO[C@@H](C)c4cc(-c5c(C)cc(C)cc5C)no4)[C@@H]3CC[C@H]2C1=O,i[8.59 µM],i[8.59 µM]
Cc1c(C(=O)NCCc2cccnc2)cnn1-c1nccc(-c2ccccc2F)n1,i,i
C=CCc1ccccc1OCC(O)CNC(C)C (configuration not stated),i,11µM
CS(=O)(=O)Nc1cccc(-c2ccc3c(NC(=O)C4CC4)n[nH]c3c2)c1,nt,3.53µM
COc1ccc([C@]23Cc4cc(OC)c(OC)cc4[C@H](O2)C2=C(CC(C)(C)CC2=O)O3)cc1,i[8.59 µM],i[8.59 µM]
C[C@H]1[C@@H](c2ccccc2)Oc2c(Cl)cccc2S(=O)(=O)N1Cc1ccc(F)cc1,i,?
CN[C@@]1(c2ccccc2Cl)CCCCC1=O,i,i
CC(=O)[C@]12C[C@@H]3CCN(C(=O)N[C@@H]1c1ccccc1)[C@@]32C,i[8.59 µM],?
C=C(C[C@@]1(C(=O)OC)C=C[C@@H](C)[C@H](c2ccccc2Br)N1C(=O)C(F)(F)F)c1ccccc1,i[8.59 µM],i[8.59 µM]
COc1ccccc1-c1nc(NCc2cnc(C)cn2)c2ccccc2n1,i,i
Nc1c2c(nc3ccccc13)CCCC2,?,10µM
CCCCCCN1C[C@H](O)[C@@H](n2cc(C3CC3)nn2)C[C@H]1c1ccccc1,i,?
CCN(CC)CCCCNc1ncc2cc(-c3cc(OC)cc(OC)c3)c(NC(=O)NC(C)(C)C)nc2n1,12.6µM,1.12µM
COC(=O)[C@@]1(C=C2c3ccc(F)cc3[C@@H](OC)[C@@H]2C)[C@@H]2C=CC[C@@H]21,i[8.59 µM],?
Cc1cc2c(nc1C)CCCCN2C[C@H](C)ON=C[C@@H](C)[C@H](OCc1ccccc1)C(C)C,i[8.59 µM],?
C=C(C)CCN1C(=O)NC(c2ccccc2)C(C(C)=O)=C1C (configuration not stated),i[8.59 µM],i[8.59 µM]
CCOC(=O)CN1C(=O)NC(c2ccc(Br)cc2)C(C(=O)OC)=C1C (configuration not stated),i[8.59 µM],i[8.59 µM]
CC1=C[C@]2(O[C@H](COc3ccccc3)C1)C(=O)N(C)c1ccccc12,i[8.59 µM],i[8.59 µM]
CCCC=Cc1ccc(CN2C(C(C)C)C(=O)N(Cc3cn(Cc4ccco4)nn3)CCS2(=O)=O)cc1 (configuration not stated),i,?
C[C@@H]1[C@@H](c2ccccc2)Oc2c(Cl)cccc2S(=O)(=O)N1Cc1ccc(F)cc1,i,?
C[C@H](N)[C@H](O)c1ccc(O)c(O)c1,?,5µM
CC(C)(C)c1ccc(O[C@@H]2[C@H](O)CO[C@@H]2C=CC#Cc2ccccc2)cc1,i[8.59 µM],i[8.59 µM]
CO[C@H]1[C@H](NC(=O)c2ccsc2)c2ccccc2C12CCN(Cc1cnn(C)c1C)CC2,i,i
